The structures appear in SMILES notation. Values without a mark were called inactive.

Common to all, as to test: log2 ratio of Biotin-Ahx-Ub-VS probe labelling (fragment/DMSO); higher = less target engagement (more negative = stronger competition), active = hit call of the paper (q ≤ 0.05, log2 ratio ≤ -1)
What all share (conditions): compound concentration: 200 uM; treatment time: 3 h

For one test, the target named is T1, OTUD6B (UniProt Q8N6M0).
T1 sequence (whole entry): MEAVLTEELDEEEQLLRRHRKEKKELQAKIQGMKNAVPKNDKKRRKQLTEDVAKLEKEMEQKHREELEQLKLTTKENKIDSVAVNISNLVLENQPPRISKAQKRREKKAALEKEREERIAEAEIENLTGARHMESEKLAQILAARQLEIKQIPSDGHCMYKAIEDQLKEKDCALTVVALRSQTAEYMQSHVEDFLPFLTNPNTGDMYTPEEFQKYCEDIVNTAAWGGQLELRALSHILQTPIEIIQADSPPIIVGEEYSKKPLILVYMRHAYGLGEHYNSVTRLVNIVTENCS
Put shortly: (§1)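 Using Biotin-Ahx-Ub-VS at 0.5 µM final for 1 h, DUBs were labelled in HEK293T lysate (495 µg per sample) that had first been treated in triplicate with fragment at 200 µM or vehicle for 3 h. NeutrAvidin enrichment, LysC and trypsin digestion and diaPASEF LC-MS/MS followed. Spectronaut label-free quantities were global-median-normalised. Values are average log2 fragment/vehicle ratios by unpaired t-test, using proteins with ≥2 unique peptides.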

The next test has as its target T2, OTUD7B (UniProt Q6GQQ9).
T2 sequence (whole entry): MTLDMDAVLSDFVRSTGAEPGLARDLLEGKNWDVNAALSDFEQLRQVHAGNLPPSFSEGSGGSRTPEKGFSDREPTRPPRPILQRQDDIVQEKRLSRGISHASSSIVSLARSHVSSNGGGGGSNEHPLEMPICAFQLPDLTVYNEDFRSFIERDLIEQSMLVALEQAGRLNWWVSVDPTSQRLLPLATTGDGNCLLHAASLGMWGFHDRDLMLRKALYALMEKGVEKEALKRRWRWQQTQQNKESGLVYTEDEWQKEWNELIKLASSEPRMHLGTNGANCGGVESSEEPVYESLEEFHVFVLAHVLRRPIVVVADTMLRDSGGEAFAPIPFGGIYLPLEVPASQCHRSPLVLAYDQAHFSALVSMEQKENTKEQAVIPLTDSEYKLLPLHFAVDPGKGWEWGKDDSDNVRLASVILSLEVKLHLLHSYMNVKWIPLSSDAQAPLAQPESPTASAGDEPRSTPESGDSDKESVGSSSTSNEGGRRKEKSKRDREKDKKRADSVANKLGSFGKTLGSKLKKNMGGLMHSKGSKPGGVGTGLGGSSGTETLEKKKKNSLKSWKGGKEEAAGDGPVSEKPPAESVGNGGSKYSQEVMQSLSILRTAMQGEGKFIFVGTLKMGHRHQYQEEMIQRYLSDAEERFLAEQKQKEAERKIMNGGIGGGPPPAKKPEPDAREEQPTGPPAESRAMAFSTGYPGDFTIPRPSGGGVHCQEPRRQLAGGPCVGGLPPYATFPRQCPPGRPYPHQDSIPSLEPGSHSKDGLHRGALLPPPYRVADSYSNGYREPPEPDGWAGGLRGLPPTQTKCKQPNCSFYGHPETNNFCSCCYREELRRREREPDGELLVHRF
The method, boiled down: as §1

A further test addresses PRPF8 (UniProt Q6P2Q9). Put shortly:
as §1

Another test deals with T3, PSMD7 (UniProt P51665).
T3 sequence (whole entry): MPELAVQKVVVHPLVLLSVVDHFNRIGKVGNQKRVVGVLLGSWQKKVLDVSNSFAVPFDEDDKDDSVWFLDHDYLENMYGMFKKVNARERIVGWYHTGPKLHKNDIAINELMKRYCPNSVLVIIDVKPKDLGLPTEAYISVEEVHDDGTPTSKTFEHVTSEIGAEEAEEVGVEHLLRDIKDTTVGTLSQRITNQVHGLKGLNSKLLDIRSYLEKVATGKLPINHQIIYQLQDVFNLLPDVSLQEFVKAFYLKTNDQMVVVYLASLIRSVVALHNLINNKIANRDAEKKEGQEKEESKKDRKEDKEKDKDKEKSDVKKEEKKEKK
Put shortly: as §1

The target of another test is UCHL1 (UniProt P09936). The method, boiled down: as §1
The target of the next test is T4, UCHL3 (UniProt P15374).
T4 sequence (whole entry): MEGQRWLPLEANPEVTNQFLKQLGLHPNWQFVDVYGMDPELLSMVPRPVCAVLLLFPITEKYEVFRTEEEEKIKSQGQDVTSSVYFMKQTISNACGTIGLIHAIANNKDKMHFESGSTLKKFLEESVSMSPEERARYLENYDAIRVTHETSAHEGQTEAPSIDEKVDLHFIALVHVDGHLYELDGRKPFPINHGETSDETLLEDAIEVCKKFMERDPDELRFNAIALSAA
Put shortly:
as §1

The target in a further test is T5, UCHL5 (UniProt Q9Y5K5).
T5 sequence (whole entry): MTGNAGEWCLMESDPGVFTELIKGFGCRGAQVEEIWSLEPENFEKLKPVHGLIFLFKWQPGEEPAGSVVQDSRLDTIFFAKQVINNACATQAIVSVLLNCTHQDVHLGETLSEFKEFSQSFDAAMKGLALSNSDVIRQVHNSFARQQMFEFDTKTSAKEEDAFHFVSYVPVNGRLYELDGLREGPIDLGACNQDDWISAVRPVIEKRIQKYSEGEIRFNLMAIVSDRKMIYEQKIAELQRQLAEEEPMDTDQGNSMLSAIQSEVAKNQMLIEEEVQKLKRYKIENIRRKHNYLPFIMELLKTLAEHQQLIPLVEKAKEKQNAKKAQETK
The method, boiled down: as §1

A further test has as its target USP10 (UniProt Q14694). The method, boiled down:
as §1

A further test has as its target T6, USP15 (UniProt Q9Y4E8).
T6 sequence (whole entry): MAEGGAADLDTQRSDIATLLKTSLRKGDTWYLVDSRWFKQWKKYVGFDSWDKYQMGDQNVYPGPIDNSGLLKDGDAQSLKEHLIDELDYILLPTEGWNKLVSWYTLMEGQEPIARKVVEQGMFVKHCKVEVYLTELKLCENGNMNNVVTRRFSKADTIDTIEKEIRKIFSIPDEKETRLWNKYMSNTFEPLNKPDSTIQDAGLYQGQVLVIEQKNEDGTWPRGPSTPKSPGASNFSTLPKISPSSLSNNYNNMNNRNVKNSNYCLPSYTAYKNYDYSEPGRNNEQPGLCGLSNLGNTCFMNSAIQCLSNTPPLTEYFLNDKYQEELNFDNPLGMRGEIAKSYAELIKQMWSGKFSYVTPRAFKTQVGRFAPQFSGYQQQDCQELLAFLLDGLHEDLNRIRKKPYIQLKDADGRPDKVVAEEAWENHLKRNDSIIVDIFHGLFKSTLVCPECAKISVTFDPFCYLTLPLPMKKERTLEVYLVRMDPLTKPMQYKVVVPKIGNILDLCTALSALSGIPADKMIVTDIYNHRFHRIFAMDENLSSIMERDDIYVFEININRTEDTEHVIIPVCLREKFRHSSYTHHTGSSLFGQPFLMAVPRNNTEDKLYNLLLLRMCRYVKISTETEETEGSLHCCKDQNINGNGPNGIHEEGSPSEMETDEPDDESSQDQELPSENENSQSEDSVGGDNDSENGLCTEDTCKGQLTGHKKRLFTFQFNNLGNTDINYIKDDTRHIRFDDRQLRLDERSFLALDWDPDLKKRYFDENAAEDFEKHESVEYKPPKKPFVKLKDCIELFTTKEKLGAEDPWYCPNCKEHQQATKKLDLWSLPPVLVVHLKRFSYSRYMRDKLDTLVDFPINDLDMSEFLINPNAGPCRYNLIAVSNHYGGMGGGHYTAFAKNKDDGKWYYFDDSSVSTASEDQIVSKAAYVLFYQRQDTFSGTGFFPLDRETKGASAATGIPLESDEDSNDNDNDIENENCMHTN
The method, boiled down:
as §1

In another test the target is USP16 (UniProt Q9Y5T5). Put shortly: as §1
Sequence of USP16 (Q9Y5T5 whole entry, looked up): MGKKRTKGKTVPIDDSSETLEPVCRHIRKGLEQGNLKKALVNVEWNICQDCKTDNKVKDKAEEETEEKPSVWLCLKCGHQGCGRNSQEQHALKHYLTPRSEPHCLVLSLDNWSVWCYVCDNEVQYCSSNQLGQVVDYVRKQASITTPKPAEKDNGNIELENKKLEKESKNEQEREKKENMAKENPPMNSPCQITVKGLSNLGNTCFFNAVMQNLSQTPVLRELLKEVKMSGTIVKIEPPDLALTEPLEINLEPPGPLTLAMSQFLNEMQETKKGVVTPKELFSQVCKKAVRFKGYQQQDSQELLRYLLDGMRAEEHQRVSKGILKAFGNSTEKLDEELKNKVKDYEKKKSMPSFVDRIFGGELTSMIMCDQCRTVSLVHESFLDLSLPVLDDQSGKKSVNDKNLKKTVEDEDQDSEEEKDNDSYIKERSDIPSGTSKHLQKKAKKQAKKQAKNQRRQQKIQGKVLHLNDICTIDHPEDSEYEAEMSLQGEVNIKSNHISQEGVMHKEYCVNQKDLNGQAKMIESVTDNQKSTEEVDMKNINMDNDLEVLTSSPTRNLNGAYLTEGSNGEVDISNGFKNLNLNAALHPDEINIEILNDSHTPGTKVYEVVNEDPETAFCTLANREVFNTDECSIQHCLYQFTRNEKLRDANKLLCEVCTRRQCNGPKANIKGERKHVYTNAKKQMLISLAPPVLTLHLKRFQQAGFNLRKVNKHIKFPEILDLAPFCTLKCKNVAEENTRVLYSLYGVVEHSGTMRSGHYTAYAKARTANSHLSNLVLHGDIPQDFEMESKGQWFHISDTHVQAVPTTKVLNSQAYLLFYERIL

Sequence of UCHL1 (P09936 whole entry, looked up): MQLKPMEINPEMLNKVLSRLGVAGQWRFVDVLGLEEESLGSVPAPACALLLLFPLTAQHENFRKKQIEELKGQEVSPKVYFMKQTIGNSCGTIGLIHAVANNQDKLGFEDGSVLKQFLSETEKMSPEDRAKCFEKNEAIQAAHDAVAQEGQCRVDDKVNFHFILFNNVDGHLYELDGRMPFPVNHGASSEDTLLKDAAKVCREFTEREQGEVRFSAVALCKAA
Sequence of USP10 (Q14694 whole entry): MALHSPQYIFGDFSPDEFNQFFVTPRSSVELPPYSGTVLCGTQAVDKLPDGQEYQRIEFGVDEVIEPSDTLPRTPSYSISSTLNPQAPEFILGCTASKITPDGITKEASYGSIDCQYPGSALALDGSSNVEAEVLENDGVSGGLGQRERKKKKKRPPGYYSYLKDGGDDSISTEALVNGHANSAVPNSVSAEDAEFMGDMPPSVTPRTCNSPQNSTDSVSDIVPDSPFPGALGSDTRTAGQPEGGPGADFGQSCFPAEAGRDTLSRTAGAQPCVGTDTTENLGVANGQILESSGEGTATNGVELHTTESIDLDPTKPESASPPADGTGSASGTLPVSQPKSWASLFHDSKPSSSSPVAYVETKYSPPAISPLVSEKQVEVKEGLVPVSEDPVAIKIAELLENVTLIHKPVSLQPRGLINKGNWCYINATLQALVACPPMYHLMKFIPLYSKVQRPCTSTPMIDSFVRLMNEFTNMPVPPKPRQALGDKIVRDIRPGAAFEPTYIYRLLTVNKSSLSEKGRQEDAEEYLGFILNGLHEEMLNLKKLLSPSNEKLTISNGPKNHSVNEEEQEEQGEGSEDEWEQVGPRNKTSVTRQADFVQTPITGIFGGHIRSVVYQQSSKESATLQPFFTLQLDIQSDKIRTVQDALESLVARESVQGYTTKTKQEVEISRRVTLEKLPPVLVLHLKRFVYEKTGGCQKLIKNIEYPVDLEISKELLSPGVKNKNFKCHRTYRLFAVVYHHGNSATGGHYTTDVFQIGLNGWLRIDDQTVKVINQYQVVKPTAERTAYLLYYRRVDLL

Take `Cc1cc(C(=O)NC2CCN(C(=O)CCl)CC2)no1`: the “log2 ratio of Biotin-Ahx-Ub-VS probe labelling” value with OTUD6B was -0.173; with OTUD7B, -0.263; in the test with PRPF8, -0.0374; in the test with PSMD7, -0.0768; in the test with UCHL1 it was -1.58 (active); with UCHL3, 0.336. The “log2 ratio of Biotin-Ahx-Ub-VS probe labelling” value with UCHL5 is -0.135; with USP10, -0.197; with USP15 it was -0.252; with USP16 it was 0.021.
